# Measurements reported in PubChem BioAssay (NCI).
# About 79,000 compounds went through this panel and 15% of them were active in at least one assay; those are over-represented in the sample as a whole. A number with no mark means an inactive call. No stated cut-off is given here; in the data, active means growth inhibition above about 70%; inactive means the rest.
# Experiment: NCI Yeast Anticancer Drug Screen. Data for the mec2-1 strain (AID 157)
# Conditions: S. cerevisiae mec2-1 strain, at 50.0 µM, stronger effect = higher value
# Procedure, shortened: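 Using mec2-1 yeast: add compound, measure growth, express inhibition versus vehicle-treated cultures.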
row,SMILES,growth inhibition [%]
1,C1Cc2onc(-c3noc4c3CCC4)c2C1,-16.8
2,O=[N+]([O-])c1c(Cl)ncnc1Cl,-47.8
3,CN(C)c1ccc2c(N(C)C)cc(N(C)C)nc2c1,-4.3
4,COc1cc(OC)c2cc(C(=O)c3ccc(C#N)cc3)c(=O)oc2c1,-12.1
5,COc1cc(C(=O)N2CCN(c3ccccc3)CC2)c2ccccc2n1,3.8
6,COc1ccc(/C=N/NC(=O)COCC(=O)N/N=C/c2ccc(OC)cc2)cc1,-47.7
7,CN=S(=O)(OCCCCCOS(=O)(=NC)c1ccc(C)cc1)c1ccc(C)cc1 (configuration not stated),-33.8
8,CCOC(=O)/C(C#N)=C\c1c[nH]c2ccccc12,23.9
9,CN(C)Cc1ccccn1,-17
10,CCC(=O)C1C(=O)c2ccccc2C1=O,-12.6
11,CCNCC(C)(C)O,-3.8
12,COC(CCCl)c1ccc(Cl)cc1 (configuration not stated),-43
13,COc1cccc(C(=O)NNC(=O)c2cccc3ccccc23)c1,-59.1
14,O=c1nc(Nc2cccc(Cl)c2)oc2cc(Cl)oc(=O)c12,26
15,Cc1cccc(C)c1NC(=S)/N=C\c1c(O)[nH]c(=O)[nH]c1=O,-27.2
16,CCCCNC(=O)c1ccc(OCC)cc1,20.4
17,CSc1cnc2ccccc2n1,-5.95
18,CC(=O)[C@@]1(O)CC[C@H]2[C@@H]3CC[C@@H]4CC(=O)CC[C@]4(C)[C@H]3[C@@H](O)C[C@@]21C,-1.9
19,CC(C)=CCC[C@@H](C)[C@H]1CC[C@@]2(C)C3=C(CC[C@]12C)[C@@]1(C)CC[C@H](O)C(C)(C)[C@@H]1CC3,-24.8

row,SMILES,growth inhibition [%]
1,CCOC(=O)c1cc(C)[nH]c(=O)c1C#N,-3.1
2,CCOc1ccc(NC(=S)N2CCC(CCCC3CCN(C(=S)Nc4ccc(OCC)cc4)CC3)CC2)cc1,-31.9
3,Oc1cc(O)c2c(c1)O[C@H](c1ccc(O)c(O)c1)[C@@H](O)C2,-17.9
4,CC1=CC(=Nc2ccc(N(C)C)cc2)C=C(C)C1=O,-21.1
5,O=C(O)c1ccc([N+](=O)[O-])cc1S(=O)(=O)O,-6.8
6,Cc1cc2nc(C)c(C)nc2cc1C,-37.9
7,NC(=S)c1c(N)n(C2OC(CO)C(O)C2O)c2ncnc(N)c12 (configuration not stated),-9.7
8,COC(c1ccc2c(c1)OCO2)C(C)Br (configuration not stated),-4.4
9,CC(C)C(=O)OCCOc1ccc(C(C)(C)C)cc1,3.1
10,CC(C)Sc1ncnc2nc[nH]c12,1.1
11,O=C(CCCl)OCCOc1ccccc1,4.3
12,O=C(c1ccccc1O)N1CCCC1,7.15
13,Nc1ncnc(Nc2ccc(C(F)(F)F)cc2)n1,8.35
14,Cc1cc2c(C(C)C)c(O)c(O)c(C=Nc3ccccc3[N+](=O)[O-])c2c(O)c1-c1c(C)cc2c(C(C)C)c(O)c(O)c(C=Nc3ccccc3[N+](=O)[O-])c2c1O,-19.6
15,O=C(CCl)Nc1ccccc1SCc1cc(Cl)cc2c1OCOC2,-16.4
16,CN1CCN(C(=S)S)CC1,-2.5
17,Nc1ncnc2c1ncn2C1OC(CO)C2OC21 (configuration not stated),-7.85
18,CCN(CC)CCOC(=O)Nc1c(C(C)C)cccc1C(C)C,-24.3
19,O=S(=O)(O)c1cccc2cccnc12,1.95

# Experiment: NCI Yeast Anticancer Drug Screen. Data for the sgs1 mgt1 strain (AID 161);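 further: 0% = growth of cultures given vehicle only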
# Conditions: S. cerevisiae sgs1 mgt1 strain, at 50.0 µM, stronger effect = higher value
# Procedure, shortened: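 Percent growth inhibition was derived by comparing compound-exposed mutant yeast with vehicle-exposed cultures. The strain carries alterations in DNA damage repair.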
row,SMILES,growth inhibition [%]
1,C1Cc2onc(-c3noc4c3CCC4)c2C1,-15.2
2,O=[N+]([O-])c1c(Cl)ncnc1Cl,-56.8
3,CN(C)c1ccc2c(N(C)C)cc(N(C)C)nc2c1,-17.1
4,COc1cc(OC)c2cc(C(=O)c3ccc(C#N)cc3)c(=O)oc2c1,25.1
5,COc1cc(C(=O)N2CCN(c3ccccc3)CC2)c2ccccc2n1,10.7
6,COc1ccc(/C=N/NC(=O)COCC(=O)N/N=C/c2ccc(OC)cc2)cc1,-15.4
7,CN=S(=O)(OCCCCCOS(=O)(=NC)c1ccc(C)cc1)c1ccc(C)cc1 (configuration not stated),-22.9
8,CCOC(=O)/C(C#N)=C\c1c[nH]c2ccccc12,46.3
9,CN(C)Cc1ccccn1,-4.25
10,CCNCC(C)(C)O,5.5
11,COC(CCCl)c1ccc(Cl)cc1 (configuration not stated),-10.8
12,COc1cccc(C(=O)NNC(=O)c2cccc3ccccc23)c1,-26.8
13,O=c1nc(Nc2cccc(Cl)c2)oc2cc(Cl)oc(=O)c12,51.8
14,CCCCNC(=O)c1ccc(OCC)cc1,33.3
15,CSc1cnc2ccccc2n1,-10.6
16,CC(=O)[C@@]1(O)CC[C@H]2[C@@H]3CC[C@@H]4CC(=O)CC[C@]4(C)[C@H]3[C@@H](O)C[C@@]21C,-3
17,CC(C)=CCC[C@@H](C)[C@H]1CC[C@@]2(C)C3=C(CC[C@]12C)[C@@]1(C)CC[C@H](O)C(C)(C)[C@@H]1CC3,21.8

row,SMILES,growth inhibition [%]
1,CCOc1ccc(NC(=S)N2CCC(CCCC3CCN(C(=S)Nc4ccc(OCC)cc4)CC3)CC2)cc1,-15.1
2,Oc1cc(O)c2c(c1)O[C@H](c1ccc(O)c(O)c1)[C@@H](O)C2,2.75
3,CC1=CC(=Nc2ccc(N(C)C)cc2)C=C(C)C1=O,-5.1
4,O=C(O)c1ccc([N+](=O)[O-])cc1S(=O)(=O)O,-24.3
5,Cc1cc2nc(C)c(C)nc2cc1C,-27.2
6,NC(=S)c1c(N)n(C2OC(CO)C(O)C2O)c2ncnc(N)c12 (configuration not stated),7.1
7,COC(c1ccc2c(c1)OCO2)C(C)Br (configuration not stated),13.6
8,CC(C)C(=O)OCCOc1ccc(C(C)(C)C)cc1,6.9
9,CC(C)Sc1ncnc2nc[nH]c12,-3.05
10,O=C(CCCl)OCCOc1ccccc1,-15.1
11,O=C(c1ccccc1O)N1CCCC1,19.9
12,Nc1ncnc(Nc2ccc(C(F)(F)F)cc2)n1,1.35
13,Cc1cc2c(C(C)C)c(O)c(O)c(C=Nc3ccccc3[N+](=O)[O-])c2c(O)c1-c1c(C)cc2c(C(C)C)c(O)c(O)c(C=Nc3ccccc3[N+](=O)[O-])c2c1O,-19.6
14,O=C(CCl)Nc1ccccc1SCc1cc(Cl)cc2c1OCOC2,21.6
15,CN1CCN(C(=S)S)CC1,4.75
16,Nc1ncnc2c1ncn2C1OC(CO)C2OC21 (configuration not stated),2.05
17,CCN(CC)CCOC(=O)Nc1c(C(C)C)cccc1C(C)C,14.3
